Laboratory results: PubChem BioAssay (NCI)
About 83,000 compounds went through this panel and 20% of them were active in at least one assay; those are over-represented in the sample as a whole.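 In brief: 96-well plates, 48 h treatment, single concentration, percent growth endpoint.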 A number with no mark means an inactive call. Active and inactive are the calls of the source. Rule for the calls: active = growth percent below 10; inactive = the rest.

What was measured:
Assay in all cases: NCI-60 one-dose screen, 48 h (100 = growth as untreated, 0 = no growth, -100 = all killed)
Conditions in all cases: 10 µM unless noted
[1] = test system: NCI-H23 lung
[2] = test system: NCI-H226 lung
[3] = test system: NCI-H322M lung
[4] = test system: HOP-62 NSCLC
[5] = test system: NCI-H460 lung
[6] = test system: HOP-92 NSCLC
[7] = test system: NCI-H522 lung
[8] = test system: A549/ATCC NSCLC
[9] = test system: 786-0 renal
[10] = test system: COLO 205 colon
[11] = test system: DU-145 prostate
[12] = test system: K-562 leukemia
[13] = test system: MALME-3M melanoma
[14] = test system: MDA-MB-231 breast
[15] = test system: RXF 393 renal
[16] = test system: SF-268 CNS
[17] = test system: SF-295 CNS
[18] = test system: SF-539 CNS
[19] = test system: M14 melanoma
[20] = test system: UACC-257 melanoma

Row | SMILES | growth [1] | growth [2] | growth [3] | growth [4] | growth [5] | growth [6] | growth [7] | growth [8] | growth [9] | growth [10] | growth [11] | growth [12] | growth [13] | growth [14] | growth [15] | growth [16] | growth [17] | growth [18] | growth [19] | growth [20] [%]
1 | COc1ccc2c3c(c4ccccc4cc13)C(=O)N(CCN(C)CCN)C2=O | -71.4% (active) | -67.4% (active) | -44.4% (active) | -77.4% (active) | -69.2% (active) | -7.66% (active) | -77.2% (active) | -78.3% (active) | -97.9% (active) | -82.7% (active) | -86.6% (active) | -68% (active) | -75.7% (active) | -72.1% (active) | -94.3% (active) | -67.5% (active) | -88.9% (active) | -83% (active) | -83.2% (active) | –
2 | C=C1C(=O)O[C@H]2[C@H]1CC/C(Cn1cc(-c3ccc(OC)cc3)nn1)=C\CC[C@@]1(C)O[C@@H]21 | 4.37% (active) | -44.1% (active) | 88.7% | 49.7% | 87.6% | -60.1% (active) | -78.7% (active) | 57.3% | -83.2% (active) | -86% (active) | -35% (active) | -9.11% (active) | -62.3% (active) | -12.3% (active) | -63.6% (active) | 12.7% | 88.8% | -16.6% (active) | -43.9% (active) | –
3 | COc1ccc2nc(-c3c(-c4ccccc4)nc4ncccn34)[nH]c2c1 | 105% | 106% | 105% | 108% | 106% | 111% | 88.7% | 97.8% | 103% | 108% | 115% | 101% | 112% | 99.3% | 104% | 109% | – | 100% | – | 105
4 | COc1cc(-c2cc3cc(O)ccc3oc2=O)cc(OC)c1OC | 101% | 89.2% | 85.9% | 90.9% | 107% | 86.5% | 86.5% | 107% | 98.2% | 102% | 107% | 89.1% | 112% | 72.8% | 101% | 102% | 91.9% | 87.1% | 86.9% | –
5 | Clc1ccc(Cn2cc(-c3nc4ccc(Br)nc4n3Cc3ccc(Cl)cc3)c3cccnc32)cc1 | 65.9% | 77.7% | 81.1% | 82.7% | 97.4% | 65.4% | 70% | 95.9% | 90.5% | 94.5% | 105% | 78.9% | 92.4% | 53.1% | 83% | 89.2% | 83.9% | 86% | 89.8% | –
6 | Nc1c(C(=O)Nc2c(Cl)cccc2Cl)sc2nc3c(cc12)C(=O)CCC3 | 48.5% | 71.2% | 56.7% | 30.7% | 12.9% | 42.6% | 6.59% (active) | 38% | 29% | 7.4% (active) | 41.1% | 16.6% | 35.2% | 51.1% | 23.7% | 57.8% | 18.8% | 5.18% (active) | 12.1% | –
7 | COC(=O)[C@]12CC[C@@H](C)[C@H](C)[C@@H]1C1=CC[C@@H]3[C@@]4(C)C[C@@H](OC(C)=O)[C@H](OC(C)=O)[C@@](C)(COC(C)=O)[C@@H]4[C@H](O)C[C@@]3(C)[C@]1(C)CC2 | 17.5% | 2.17% (active) | 34.6% | 15.6% | 4.06% (active) | 31.2% | -2.94% (active) | 7.91% (active) | 15% | -76% (active) | 20.3% | 8.42% (active) | 5.25% (active) | 18.1% | -22.1% (active) | 23.4% | 7.96% (active) | 15.4% | 14.2% | –
8 | COc1cccc(-c2nn(-c3ccccc3)cc2-c2ccnc(NCCCO)c2)c1 | 51.5% | 69.2% | 66% | 27.1% | 18.4% | 41.8% | 18% | 35.1% | 48.7% | 11.2% | 63.8% | 8.63% (active) | 51.4% | 38.4% | 47.6% | 53.7% | 27.1% | 33.5% | 12.8% | –
9 | N#CCCCCCn1c2ccccc2c2c3c(c4c5ccccc5n(CCCCCC#N)c4c21)C(=O)N(O)C3=O | 72.5% | 79.1% | 81.5% | 37.1% | 87.7% | 87.4% | 53.7% | 94.5% | 92.1% | 84.6% | 93.6% | 79.7% | 77.1% | 32.3% | 80.8% | 70.3% | 89.2% | 71% | 85.3% | –
10 | COc1ccc(C2c3ccccc3NC(=O)N2C2CCN(C)CC2)c(OC)c1 (configuration not stated) | 100% | 94.1% | 95.9% | 101% | 101% | 79.9% | 89.5% | 103% | 102% | 106% | 105% | 93.1% | 88.1% | 91.9% | 97.1% | 98.2% | 90.6% | 95.2% | 85.3% | –
11 | CCN(CC)C(=O)CCCCCn1c2ccccc2c2c3c(c4c5ccccc5[nH]c4c21)C(=O)N(O)C3=O | 46.8% | 69.9% | 81.8% | -26.4% (active) | 53.1% | 78.5% | -66.5% (active) | 87.2% | 78.1% | -7.19% (active) | 69% | 40.8% | 102% | 42.9% | 45.6% | 51.6% | 62.5% | 39.7% | 53.9% | –
12 | COc1ccc(/C=C/C(=O)NCC(C)O)cc1 (configuration not stated) | 93.5% | 91.5% | 94.5% | 89.1% | 101% | 101% | 85% | 83.2% | 100% | 104% | 103% | 122% | 101% | 100% | 90.7% | 94% | 99.7% | 92.8% | 101% | –
13 | Fc1ccc(Nc2nc(Nc3ccc(-c4nc5ccccc5[nH]4)cc3)nc(N3CCCC3)n2)cc1 | 75.1% | 79.9% | 96% | 78.6% | 70.4% | 64.4% | 78.8% | 61.2% | 85.2% | 86% | 93.3% | -38.8% (active) | 85.7% | 61.6% | 77.8% | 91.2% | 90.9% | 81.6% | -58.3% (active) | –
14 | COc1ccc(-c2cc(/C=C/C(=O)c3ccc(N)cc3)[nH]n2)cc1 | 27.3% | 24.5% | 12.4% | 15.4% | -50% (active) | 73.6% | -24.3% (active) | 18.6% | 17.8% | 7.56% (active) | 11.9% | -2.07% (active) | 54.3% | 35.7% | 20% | 17% | – | 1.33% (active) | – | 58.9
15 | Oc1cc(/C=C/c2nc(N3CCOCC3)c3cc(Cl)c(Cl)cc3n2)cc(O)c1O | 101% | 85.8% | 113% | 97.2% | 101% | 102% | 88.6% | 106% | 95.7% | 108% | 104% | 81.5% | 107% | 106% | 98.8% | 108% | – | 94.1% | 102% | 99.8
16 | COC(=O)[C@]12CC[C@@H](C)[C@H](C)[C@@H]1C1=CC[C@@H]3[C@@](C)(CC#N)C4=C(C[C@@]3(C)[C@]1(C)CC2)OC[C@]4(C)C=O | -10.1% (active) | -37% (active) | 10.4% | -23.6% (active) | -57.1% (active) | 2.68% (active) | -6.43% (active) | -73.6% (active) | -19.3% (active) | -94% (active) | 5.07% (active) | 5.97% (active) | -16.9% (active) | -8.99% (active) | -85.1% (active) | 3.69% (active) | -30.6% (active) | -38.4% (active) | -1.53% (active) | –
